# Experimental data: PubChem BioAssay AID1508602 (The Scripps Research Institute Molecular Screening Center, 2020)
# The whole screen tested about 650,000 compounds, of which about 6,800 (1%) were called active. The entries come from a sample that favours actives as a whole. Values without a mark were called inactive. Cut-off read from the data, not from the text of the source: active = activation above about 4.9%; inactive = the rest.
# Molecular target: G-protein coupled receptor 151 (Homo sapiens) (UniProt Q8TDV0)
# Assay: activates the human receptor GPR151, primary screen, cell-based, PathHunter beta-arrestin, luminescence (AID 1508602);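 note: 0% = median of compound wells and 100% = cells with positive control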
# Conditions: PathHunter beta-arrestin GPR151 cells, at 11.2 µM, stronger effect = higher value
# Sequence of G-protein coupled receptor 151 (Homo sapiens) (Q8TDV0 whole entry, looked up): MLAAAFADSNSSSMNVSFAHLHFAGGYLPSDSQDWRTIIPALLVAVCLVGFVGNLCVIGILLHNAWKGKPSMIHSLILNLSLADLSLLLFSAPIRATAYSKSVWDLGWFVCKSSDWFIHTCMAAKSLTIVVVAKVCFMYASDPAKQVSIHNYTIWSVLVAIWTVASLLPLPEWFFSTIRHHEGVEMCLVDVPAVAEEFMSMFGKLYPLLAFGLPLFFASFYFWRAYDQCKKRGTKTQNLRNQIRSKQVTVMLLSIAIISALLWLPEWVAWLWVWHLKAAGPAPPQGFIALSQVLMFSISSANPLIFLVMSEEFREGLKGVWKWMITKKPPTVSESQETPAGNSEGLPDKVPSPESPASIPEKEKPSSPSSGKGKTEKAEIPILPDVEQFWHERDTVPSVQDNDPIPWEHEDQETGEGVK
row,SMILES,activation
1,COc1cc([N+](=O)[O-])ccc1NC(=O)N1CCN(C2CCCCC2)CC1,-0.0069%
2,O=C(Nc1ccccc1[N+](=O)[O-])c1ccc2ccccc2n1,0.441%
3,COc1ccccc1N1CCN(C(=O)c2cc(-c3ccc(Cl)c(Cl)c3)nc3ccccc23)CC1,-0.435%
4,COc1cc2nc(-c3cccc(C(C)=O)c3)nc(Nc3ccc(N4CCOCC4)cc3)c2cc1OC,5.83% (active)
5,CCNc1nc(NCC)nc(C(=O)O)n1,-0.247%
6,CCCOc1ccccc1C1CC(=O)C2=C(C1)Nc1ccccc1N(C(C)=O)C2c1ccc(OC)cc1 (stereo unspecified),-0.237%
7,COCC(=O)NC(C)c1nnc(SCc2ccccc2C)n1C (stereo unspecified),-0.733%
8,Cc1nn(-c2ccccc2)c(C)c1/C=N/n1c(=S)[nH]nc(C)c1=O,-0.643%
9,O=[N+]([O-])c1ccc(OCc2nnc(SCCN3CCOCC3)n2-c2ccccc2)cc1,0.574%
10,COCCNc1nc2nonc2nc1N1CCCC1c1nccs1 (stereo unspecified),1.38%
11,CCOc1ccccc1/C=C1/NC(=S)NC1=O,0.436%
12,O=C(Nc1ccc2oc(-c3ccccc3F)nc2c1)c1cc(I)ccc1Cl,-1.58%
13,Cc1cccc(NC(=O)CSc2ncn[nH]2)c1,-0.535%
14,CCOC(=O)c1ccc2nc(NC(=O)CSc3nc4ccccc4[nH]3)sc2c1,7.06% (active)
15,CCCCSC1=C(C#N)C(c2ccc(OC)cc2)C2=C(CC(C)(C)CC2=O)N1 (stereo unspecified),1.78%
16,O=C(CSc1nnc(Cc2ccccc2)o1)c1ccc([N+](=O)[O-])cc1,-0.861%
17,CC(C)(C)OC(=O)N1CCC[C@H]1C(=O)c1cccnc1,0.241%
18,CCOC(=O)Cc1csc(NC(=O)c2ccc(NC(=O)CC)cc2)n1,-0.289%
19,O=C(COc1ccc(Br)cc1CO)NCC(F)(F)F,8.84% (active)
20,Cc1ccc2nc3c(cc(C(=O)NC4CCCCC4)c(=N)n3C(C)C)c(=O)n2c1,0.735%
21,COc1nc(Nc2ccccc2)nc(-c2csc3ccccc23)n1,-0.667%

row,SMILES,activation
1,CCN(CC)C(=O)C1CCCN(c2cccc(C(=O)NCCc3ccc(OC)cc3)c2)C1 (stereo unspecified),-1.08%
2,O=C(NNC1=NCCCCC1)c1ccc([N+](=O)[O-])cc1,4.83%
3,Cc1cc(C)nc(SCC(=O)N/N=C/c2ccc(Cl)cc2Cl)n1,0.39%
4,CCOc1ccc(C(=O)Nc2ccccc2I)cc1[N+](=O)[O-],2.03%
5,NC(=O)c1c(NC(=O)c2ccc(Oc3ccccc3)cc2)sc2c1CCCCC2,-0.921%
6,Cc1ccccc1NC(=O)CSc1nnc(NC(=O)CCc2ccccc2)s1,-0.763%
7,O=C1CN(CC(=O)Nc2c(Cl)cc(Cl)cc2Cl)CCN1,0.357%
8,Cn1c2ccccc2c2nnc(SCC(=O)Nc3ccc(NC(=O)C4CC4)cc3)nc21,7.08% (active)
9,CN(C)S(=O)(=O)Nc1ccc(N2CCC(NCc3cc4ccccc4[nH]3)CC2)cc1,-0.741%
10,Cc1cccc(N(C)C(=O)C2CCCN(S(=O)(=O)c3c(C)noc3C)C2)c1 (stereo unspecified),0.213%
11,Cc1cccc(-n2nc3c(c2NC(=O)C2CCCC2)CS(=O)(=O)C3)c1C,-1.12%
12,Cc1ccc(C2=CC(c3ccccc3F)n3nnnc3N2)cc1 (stereo unspecified),0.122%
13,COCC(=O)Nc1c(I)c(C(=O)NCC(O)CO)c(I)c(C(=O)N(C)CC(O)CO)c1I (stereo unspecified),6.28% (active)
14,COc1ccc(CN(N=Nc2nonc2C)c2nonc2C)cc1,-0.147%
15,COc1ccc(C2(C)NC(=O)N(CC(=O)Nc3ccc4ccccc4c3)C2=O)cc1 (stereo unspecified),5.16% (active)
16,Cc1nnc(SCc2ccc(CSc3nnc(C)n3N)cc2)n1N,-2.22%
17,C=CCC(CC=C)(NC(=O)c1ccc([N+](=O)[O-])cc1)c1ccccc1,2.8%
18,COc1ccc(-c2nnc(SCC(=O)Nc3ccc(Br)cc3)nc2-c2ccc(OC)cc2)cc1,1.77%
19,CN(CC(COc1cccc2ccccc12)OC(=O)c1ccc(Cl)cc1Cl)C1=NS(=O)(=O)c2ccccc21 (stereo unspecified),0.501%
20,O=C(Cn1c(=O)n(Cc2cccs2)c(=O)c2cccnc21)Nc1ccc(F)cc1,5.75% (active)
21,O=C(NCCc1ccccc1)c1ccc2c(c1)NC(=O)C(CS(=O)(=O)Cc1cccc(F)c1)N2 (stereo unspecified),-0.907%

row,SMILES,activation
1,CC(C)(C)NC(=O)C1CC(c2ccccc2Cl)=NO1 (stereo unspecified),1.12%
2,COc1ccccc1NC(=O)c1sc2ncn(Cc3cccc(Br)c3)c(=O)c2c1C,-1.06%
3,O=C(NCc1nc2ccccc2[nH]1)c1ccc2nc(-c3ccccc3)sc2c1,-1.41%
4,CCCC1=C(C(=O)OCC)C(c2ccc(O)c(OC)c2)C(C#N)=C(N)O1 (stereo unspecified),2.22%
5,CCOC(=O)C1=CN(C)C=C(C(=O)OCC)C1c1ccc(OC)c(Br)c1,-0.344%
6,O=C1CCC(CCNCCOc2ccc(F)cc2)N1CCc1ccccc1 (stereo unspecified),-0.404%
7,N=C1CCCN1CC(=O)c1ccccc1,0.114%
8,Cn1c(CNc2ccc(F)cc2)c(C#N)c2ccccc21,0.294%
9,CCOC(=O)COc1cccc2c(=O)n(CC(=O)Nc3cccc(Cl)c3)ccc12,-0.932%
10,Cc1cccc(C)c1-n1c(=S)sc2c(=O)n(-c3cccc(Cl)c3)c(SCC#N)nc21,7.07% (active)
11,Cc1ccc(-n2cc(-c3ccccc3)c3c(N4CC(C)OC(C)C4)ncnc32)cc1 (stereo unspecified),7.76% (active)
12,O=C(CNC(=O)c1ccc(NC2CC2)c([N+](=O)[O-])c1)Nc1ccc(F)c(F)c1F,0.807%
13,CCc1ccc(NS(=O)(=O)c2ccc(Cl)cc2)cc1,5.43% (active)
14,COc1ccc(S(=O)(=O)Oc2ccc(Cl)c3cccnc23)cc1OC,2.28%
15,Cc1ccc(Nc2cc(C)nc3nncn23)cc1,-0.458%
16,COc1cccc(C(=O)NC(=S)Nc2ccccc2OC)c1,-0.111%
17,CC(C)NCCOCCOc1ccc(I)cc1,0.568%
18,O=C(Cn1nnc2ccccc21)N/N=C/c1c(O)ccc2ccccc12,5.7% (active)
19,Cc1ccc(C(C)C)c(OCCN2CCNCC2)c1,0.889%
